# This excerpt belongs to a sample that is enriched for the strongest signals.
# B1: Flo11 (Saccharomyces cerevisiae), P08640 (protein)
# chain: MQRPFLLAYLVLSLLFNSALGFPTALVPRGSSEGTSCNSIVNGCPNLDFNWHMDQQNIMQYTLDVTSVSWVQDNTYQITIHVKGKENIDLKYLWSLKIIGVTGPKGTVQLYGYNENTYLIDNPTDFTATFEVYATQDVNSCQVWMPNFQIQFEYLQGSAAQYASSWQWGTTSFDLSTGCNNYDNQGHSQTDFPGFYWNIDCDNNCGGTKSSTTTSSTSESSTTTSSTSESSTTTSSTSESSTTTSSTSESSTSSSTTAPATPTTTSCTKEKPTPPTTTSCTKEKPTPPHHDTTPCTKKKTTTSKTCTKKTTTPVPTPSSSTTESSSAPVPTPSSSTTESSSAPVTSSTTESSSAPVPTPSSSTTESSSAPVTSSTTESSSAPVTSSTTESSSAPVPTPSSSTTESSSAPVTSSTTESSSAPVTSSTTESSSAPVTSSTTESSSAPVTSSTTESSSAPVPTPSSSTTESSSAPVTSSTTESSSAPVPTPSSSTTESSSAPVTSSTTESSSAPVPTPSSSTTESSSAPAPTPSSSTTESSSAPVTSSTTESSSAPVPTPSSSTTESSSTPVTSSTTESSSAPVPTPSSSTTESSSAPVPTPSSSTTESSSAPAPTPSSSTTESSSAPVTSSTTESSSAPVPTPSSSTTESSSAPVPTPSSSTTESSSAPVPTPSSSTTESSSAPVTSSTTESSSAPVTSSTTESSSAPVPTPSSSTTESSSAPVPTPSSSTTESSSAPVPTPSSSTTESSSAPVTSSTTESSSAPVPTPSSSTTESSSAPVPTPSSSTTESSSAPVPTPSSSTTESSVAPVPTPSSSSNITSSAPSSTPFSSSTESSSVPVPTPSSSTTESSSAPVSSSTTESSVAPVPTPSSSSNITSSAPSSIPFSSTTESFSTGTTVTPSSSKYPGSQTETSVSSTTETTIVPTKTTTSVTTPSTTTITTTVCSTGTNSAGETTSGCSPKTVTTTVPTTTTTSVTTSSTTTITTTVCSTGTNSAGETTSGCSPKTITTTVPCSTSPSETASESTTTSPTTPVTTVVSTTVVTTEYSTSTKPGGEITTTFVTKNIPTTYLTTIAPTPSVTTVTNFTPTTITTTVCSTGTNSAGETTSGCSPKTVTTTVPCSTGTGEYTTEATTLVTTAVTTTVVTTESSTGTNSAGKTTTGYTTKSVPTTYVTTLAPSAPVTPATNAVPTTITTTECSAATNAAGETTSVCSAKTIVSSASAGENTAPSATTPVTTAIPTTVITTESSVGTNSAGETTTGYTTKSIPTTYITTLIPGSNGAKNYETVATATNPISIKTTSQLATTASASSVAPVVTSPSLTGPLQSASGSAVATYSVPSISSTYQGAANIKVLGNFMWLLLALPVVF
# Experiments:
# Test in all cases: glycan array binding signal (z-score within array); higher = stronger binding
# Conditions in all cases: glycan notation: IUPAC condensed, linker removed
# [1] = molecular target: Fuc(a1-2)Gal(b1-3)GalNAc(b1-3)Gal
# In short: (§1)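 From the Consortium for Functional Glycomics database, 3228 arrays were curated, keeping only those whose protein sequence was available. Binding is given as a within-array Z-score averaged across arrays sharing a protein sequence and across linkers. Negative Z-scores can be read as non-binding.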
# [2] = molecular target: Fuc(a1-2)Gal(b1-3)GlcNAc(b1-2)Man(a1-3)[Fuc(a1-2)Gal(b1-3)GlcNAc(b1-2)Man(a1-6)]Man(b1-4)GlcNAc(b1-4)[Fuc(a1-6)]GlcNAc
# In short: as §1
# [3] = molecular target: Fuc(a1-2)Gal(b1-4)GlcNAc(b1-3)GalNAc
# In short: as §1
# [4] = molecular target: Fuc(a1-2)Gal(b1-4)[Fuc(a1-3)]GlcNAc(b1-3)GalNAc
# In short: as §1
# [5] = molecular target: Fuc(a1-2)[Gal(a1-3)]Gal(b1-3)GlcNAc
# In short: as §1
# [6] = molecular target: Fuc(a1-2)[Gal(a1-3)]Gal(b1-3)GlcNAc(b1-2)Man(a1-3)[Fuc(a1-2)[Gal(a1-3)]Gal(b1-3)GlcNAc(b1-2)Man(a1-6)]Man(b1-4)GlcNAc(b1-4)GlcNAc
# In short: as §1
# [7] = molecular target: Fuc(a1-2)[Gal(a1-3)]Gal(b1-4)[Fuc(a1-3)]Glc
# In short: as §1
# [8] = molecular target: Fuc(a1-2)[GalNAc(a1-3)]Gal(b1-4)GlcNAc
# In short: as §1
# Fuc(a1-4)GlcNAc = molecular target: Fuc(a1-4)GlcNAc
# In short: as §1
# [9] = molecular target: Gal(a1-3)Gal(b1-3)GlcNAc(b1-2)Man(a1-3)[Gal(a1-3)Gal(b1-3)GlcNAc(b1-2)Man(a1-6)]Man(b1-4)GlcNAc(b1-4)GlcNAc
# In short: as §1
# [10] = molecular target: Gal(a1-3)Gal(b1-3)[Fuc(a1-4)]GlcNAc(b1-2)Man(a1-3)[Gal(a1-3)Gal(b1-3)[Fuc(a1-4)]GlcNAc(b1-2)Man(a1-6)]Man(b1-4)GlcNAc(b1-4)GlcNAc
# In short: as §1
# Gal(a1-4)GlcNAc = molecular target: Gal(a1-4)GlcNAc
# In short: as §1
# Gal(a1-6)Glc = molecular target: Gal(a1-6)Glc
# In short: as §1
# Gal(b1-3)Gal(b1-4)GlcNAc = molecular target: Gal(b1-3)Gal(b1-4)GlcNAc
# In short: as §1
# [11] = molecular target: Gal(b1-3)[Fuc(a1-4)]GlcNAc(b1-2)Man(a1-3)[Gal(b1-3)[Fuc(a1-4)]GlcNAc(b1-2)Man(a1-6)]Man(b1-4)GlcNAc(b1-4)GlcNAc
# In short: as §1
# [12] = molecular target: Gal(b1-3)[Fuc(a1-4)]GlcNAc(b1-3)Gal(b1-3)[Fuc(a1-4)]GlcNAc
# In short: as §1
# [13] = molecular target: Gal(b1-3)[GlcNAc(b1-6)]GalNAc
# In short: as §1
# [14] = molecular target: Gal(b1-4)GlcNAc(b1-3)Gal(b1-4)[Fuc(a1-3)GlcNAc(b1-6)]Gal(b1-4)Glc
# In short: as §1
# Gal3S(b1-4)Glc = molecular target: Gal3S(b1-4)Glc
# In short: as §1
# Gal6S(b1-4)GlcNAc6S = molecular target: Gal6S(b1-4)GlcNAc6S
# In short: as §1
# GalNAc(b1-3)GalNAc = molecular target: GalNAc(b1-3)GalNAc
# In short: as §1
# [15] = molecular target: GalNAc(b1-4)GlcNAc(b1-2)Man(a1-3)[GalNAc(b1-4)GlcNAc(b1-2)Man(a1-6)]Man(b1-4)GlcNAc(b1-4)GlcNAc
# In short: as §1
# [16] = molecular target: GlcNAc(a1-4)Gal(b1-4)GlcNAc(b1-3)Gal(b1-4)GlcNAc
# In short: as §1
# [17] = molecular target: GlcNAc(a1-4)Gal(b1-4)GlcNAc(b1-3)Gal(b1-4)[Fuc(a1-3)]GlcNAc(b1-3)Gal(b1-4)[Fuc(a1-3)]GlcNAc
# In short: as §1
# [18] = molecular target: GlcNAc(b1-2)Man(a1-3)[GlcNAc(b1-2)Man(a1-6)]Man(b1-4)GlcNAc(b1-4)[Fuc(a1-6)]GlcNAc
# In short: as §1
# [19] = molecular target: GlcNAc(b1-2)[GlcNAc(b1-4)]Man(a1-3)[GlcNAc(b1-4)][GlcNAc(b1-2)[GlcNAc(b1-6)]Man(a1-6)]Man(b1-4)GlcNAc(b1-4)GlcNAc
# In short: as §1
# GlcNAc(b1-4)GlcNAc = molecular target: GlcNAc(b1-4)GlcNAc
# In short: as §1
# [20] = molecular target: Man(a1-2)Man(a1-2)Man(a1-3)Man
# In short: as §1
# [21] = molecular target: Man(a1-2)Man(a1-3)[Man(a1-2)Man(a1-6)]Man
# In short: as §1
# [22] = molecular target: Man(a1-2)Man(a1-6)[Man(a1-3)]Man(a1-6)[Man(a1-2)Man(a1-2)Man(a1-3)]Man(b1-4)GlcNAc(b1-4)GlcNAc
# In short: as §1
# [23] = molecular target: Neu5Ac(a2-3)Gal(b1-3)GalNAc6S
# In short: as §1
# [24] = molecular target: Neu5Ac(a2-3)Gal(b1-4)GlcNAc6S
# In short: as §1
# [25] = molecular target: Neu5Ac(a2-3)Gal(b1-4)[Fuc(a1-3)]GlcNAc(b1-3)Gal(b1-4)GlcNAc
# In short: as §1
# [26] = molecular target: Neu5Ac(a2-3)Gal(b1-4)[Fuc(a1-3)]GlcNAc(b1-3)GalNAc
# In short: as §1
# [27] = molecular target: Neu5Ac(a2-6)Gal(b1-4)GlcNAc(b1-3)Gal(b1-4)GlcNAc(b1-3)Gal(b1-4)GlcNAc
# In short: as §1
# [28] = molecular target: Neu5Ac(a2-6)Gal(b1-4)GlcNAc(b1-3)Gal(b1-4)[Fuc(a1-3)]GlcNAc(b1-3)Gal(b1-4)[Fuc(a1-3)]GlcNAc
# In short: as §1
# [29] = molecular target: Neu5Ac(a2-6)Gal(b1-4)GlcNAc6S
# In short: as §1
# [30] = molecular target: Neu5Gc(b2-6)Gal(b1-4)GlcNAc
# In short: as §1
binder,measurement,setting,value
B1,glycan array binding signal (z-score),[1],4.03
same,glycan array binding signal (z-score),[2],0.319
same,glycan array binding signal (z-score),[3],1.35
same,glycan array binding signal (z-score),[4],5.39
same,glycan array binding signal (z-score),[5],-0.315
same,glycan array binding signal (z-score),[6],-0.389
same,glycan array binding signal (z-score),[7],-0.826
same,glycan array binding signal (z-score),[8],-0.692
same,glycan array binding signal (z-score),Fuc(a1-4)GlcNAc,0.442
same,glycan array binding signal (z-score),[9],0.723
same,glycan array binding signal (z-score),[10],0.122
same,glycan array binding signal (z-score),Gal(a1-4)GlcNAc,-0.72
same,glycan array binding signal (z-score),Gal(a1-6)Glc,-0.453
same,glycan array binding signal (z-score),Gal(b1-3)Gal(b1-4)GlcNAc,0.164
same,glycan array binding signal (z-score),[11],-0.241
same,glycan array binding signal (z-score),[12],-0.512
same,glycan array binding signal (z-score),[13],-1.34
same,glycan array binding signal (z-score),[14],-1.05
same,glycan array binding signal (z-score),Gal3S(b1-4)Glc,0.09
same,glycan array binding signal (z-score),Gal6S(b1-4)GlcNAc6S,0.193
same,glycan array binding signal (z-score),GalNAc(b1-3)GalNAc,-0.184
same,glycan array binding signal (z-score),[15],0.79
same,glycan array binding signal (z-score),[16],6.8
same,glycan array binding signal (z-score),[17],3.01
same,glycan array binding signal (z-score),[18],3.49
same,glycan array binding signal (z-score),[19],0.283
same,glycan array binding signal (z-score),GlcNAc(b1-4)GlcNAc,-0.781
same,glycan array binding signal (z-score),[20],7.09
same,glycan array binding signal (z-score),[21],-0.669
same,glycan array binding signal (z-score),[22],-1.08
same,glycan array binding signal (z-score),[23],-0.833
same,glycan array binding signal (z-score),[24],0.179
same,glycan array binding signal (z-score),[25],2.91
same,glycan array binding signal (z-score),[26],3.06
same,glycan array binding signal (z-score),[27],-0.252
same,glycan array binding signal (z-score),[28],0.359
same,glycan array binding signal (z-score),[29],-0.192
same,glycan array binding signal (z-score),[30],0.414
